Measurements reported in PubChem BioAssay AID1159580 (chemical genetic matrix, 2015).
In all, about 5,500 compounds went through this assay and about 2,000 (36%) were called active. Not shown: some 18% with an inconclusive outcome. Cut-off read from the data, not from the text of the source: active = normalized growth mostly below about 0.91 (no sharp cut-off); inconclusive = no clear call, values can overlap the other calls; inactive = mostly above about 0.92. This is one part of the list.

Assay: chemical genetic growth profiling, strain panel (AID 1159580);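 note: tested at 20 µM; growth read once vehicle control cultures reached saturation at 30 °C; 1 = growth at the plate median or of vehicle wells; lower values mean less growth of the strain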
Conditions: S. cerevisiae deletion strains, growth OD

Measured: normalized growth

N[C@H](CO)Cc1ccccc1
inactive: locus YAL021C, strain ccr4, hits give low values 1.01 | locus YAL026C, strain drs2, hits give low values 1.02 | locus YAL030W, strain snc1, hits give low values 1.03 | locus YBL061C, strain skt5, hits give low values 1.03 | locus YBR009C, strain hhf1, hits give low values 1.03 | locus YBR023C, strain chs3, hits give low values 1.02 | locus YBR171W, strain sec66, hits give low values 1.02 | locus YBR231C, strain swc5, hits give low values 1.02 | locus YBR279W, strain paf1, hits give low values 1.01 | locus YCL011C, strain gbp2, hits give low values 1.01 | locus YCL016C, strain dcc1, hits give low values 0.998 | locus YCL061C, strain MRC1, hits give low values 1.02 | locus YCL069W, strain vba3, hits give low values 1.02 | locus YCR088W, strain abp1, hits give low values 1.01 | locus YDL005C, strain med2, hits give low values 1.01 | locus YDL040C, strain nat1, hits give low values 1.02 | locus YDR001C, strain nth1, hits give low values 1.02 | locus YDR069C, strain doa4, hits give low values 1.04 | locus YDR137W, strain rgp1, hits give low values 1.01 | locus YDR159W, strain sac3, hits give low values 1.06 | locus YDR195W, strain ref2 1.02 | locus YDR297W, strain sur2, hits give low values 1.05 | locus YDR334W, strain swr1, hits give low values 1.02 | locus YDR335W, strain msn5, hits give low values 1.01 | locus YDR392W, strain spt3, hits give low values 0.927 | locus YEL003W, strain gim4, hits give low values 1.03 | locus YEL037C, strain rad23, hits give low values 1.01 | locus YEL061C, strain CIN8 (second series), hits give low values 1.02 | locus YER015W, strain faa2, hits give low values 1.03 | locus YER016W, strain bim1, hits give low values 1.03 | locus YER111C, strain swi4, hits give low values 1.02 | locus YER155C, strain BEM2 (second series), hits give low values 1.02 | locus YFR010W, strain ubp6, hits give low values 1.04 | locus YGL167C, strain pmr1, hits give low values 1.02 | locus YGL173C, strain kem1, hits give low values 1.03 | locus YGL227W, strain vid30, hits give low values 1.03 | locus YGL240W, strain doc1, hits give low values 1.02 | locus YGL253W, strain hxk2, hits give low values 1.03 | locus YHR013C, strain ard1, hits give low values 1.03 | locus YHR027C, strain rpn1, hits give low values 1.02 | locus YHR030C, strain SLT2, hits give low values 1.07 | locus YHR079C, strain IRE1, hits give low values 1.05 | locus YHR142W, strain chs7, hits give low values 1.03 | locus YJL092W, strain hpr5, hits give low values 1.02 | locus YJL095W, strain BCK1 (second series), hits give low values 1.02 | locus YJL095W, strain BCK1, hits give low values 1.06 | locus YJL115W, strain asf1, hits give low values 1.01 | locus YJL129C, strain trk1, hits give low values 1.03 | locus YJL154C, strain vps35, hits give low values 1.02 | locus YJL164C, strain tpk1, hits give low values 0.994 | locus YJL166W, strain qcr8, hits give low values 1.02 | locus YJL187C, strain SWE1, hits give low values 1.01 | locus YJR066W, strain TOR1, hits give low values 0.974 | locus YKL160W, strain elf1, hits give low values 0.996 | locus YKR026C, strain gcn3, hits give low values 1.02 | locus YKR091W, strain srl3, hits give low values 1.01 | locus YLL001W, strain dnm1, hits give low values 1.01 | locus YLL026W, hits give low values 1.02 | locus YLL041C, strain sdh2, hits give low values 1.01 | locus YLR027C, strain aat2, hits give low values 1.01 | locus YLR113W, strain HOG1, hits give low values 1.05 | locus YLR221C, strain rsa3, hits give low values 1.03 | locus YLR258W, strain gsy2, hits give low values 1.05 | locus YLR262C, strain YPT6 (second series), hits give low values 1.02 | locus YLR320W, strain mms22, hits give low values 1.03 | locus YLR342W, strain FKS1, hits give low values 1.03 | locus YLR357W, strain rsc2, hits give low values 1.05 | locus YLR370C, strain arc18, hits give low values 1.04 | locus YLR384C, strain iki3, hits give low values 1 | locus YML120C, strain ndi1, hits give low values 1.01 | locus YMR058W, strain fet3, hits give low values 1.02 | locus YMR125W, strain sto1, hits give low values 1.01 | locus YMR129W, hits give low values 1.01 | locus YMR205C, strain PFK2, hits give low values 1.02 | locus YMR231W, strain pep5, hits give low values 1.02 | locus YNL071W, strain lat1, hits give low values 1.02 | locus YNL183C, strain NPR1, hits give low values 0.974 | locus YNL209W, strain ssb2, hits give low values 1.01 | locus YNL248C, strain rpa49, hits give low values 1.06 | locus YNL322C, strain KRE1 (second series), hits give low values 1.02 | locus YNR049C, strain mso1, hits give low values 1.02 | locus YOR001W, strain rrp6, hits give low values 1.03 | locus YOR070C, strain gyp1, hits give low values 1.01 | locus YOR080W, strain dia2, hits give low values 1.02 | locus YOR083W, strain WHI5, hits give low values 1 | locus YOR106W, strain vam3, hits give low values 1 | locus YOR231W, strain MKK1, hits give low values 1.07 | locus YOR265W, strain rbl2, hits give low values 1.01 | locus YOR270C, strain vph1, hits give low values 1.06 | locus YOR290C, strain snf2, hits give low values 0.978 | locus YPL051W, strain arl3, hits give low values 1.03 | locus YPL078C, strain atp4, hits give low values 0.99 | locus YPL106C, strain sse1, hits give low values 1 | locus YPL240C, strain hsp82, hits give low values 1.02 | locus YPL256C, strain CLN2, hits give low values 1.04
